Shown is part of a subset that was picked to be rich in hits.
CD40 NFkB inh – inhibitors of CD40-induced NF-kB signaling, primary screen, BL2 cells, luciferase reporter, single point. hit rate 0.94% among 83,000. CD40L-induced, 4 h. inhibition, % at 10 µM;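 active = mean inhibition of at least 50% with a set share of replicates also reaching that level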;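 note: 0% = neutral control wells and 100% = IKK inhibitor VII at 50 µM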
Active calls of the source: *; ! = a repeat was not active; [ ] = dose if it differs, or a comment.

SMILES	CD40 NFkB inh
CC(C)NC(=O)N(C)C[C@@H]1OCCCC[C@@H](C)Oc2ccc(NC(=O)NC3CCCCC3)cc2C(=O)N([C@@H](C)CO)C[C@H]1C	-3
C[C@H]1CN(C)C(=O)Cc2cc(N)ccc2O[C@@H]1CN(C)C(=O)OC(C)(C)C	4
CCc1nc2ccccc2n1Cc1ccc(OC)c(OC)c1	5
Oc1cc2c(c(Cl)c1O)CCNC[C@@H]2c1ccccc1	-5[25 µM]
O=S(=O)(Nc1nc2ccccc2[nH]1)c1ccccc1	10
C[C@@H]1CN([C@@H](C)CO)C(=O)c2cc(NC(=O)Cc3ccccc3)ccc2O[C@@H](C)CCCCO[C@H]1CN(C)Cc1ccncc1	-11[25 µM]
CO[C@@H]1CN(C)C(=O)c2cc(NC(=O)C3CCOCC3)ccc2OC[C@@H](C)N(CC2CC2)C[C@H]1C	-5
Cc1cc(=O)n(CC(=O)O)c2ccccc12	3
CO[C@@H]1CN(C)C(=O)c2cc(NC(=O)NC3CCCCC3)ccc2OC[C@@H](C)NC[C@@H]1C	-9
COc1ccc2cc(-c3cc(C(=O)O)c4ccccc4n3)ccc2c1	83*
CC(S(=O)(=O)c1ccccc1)S(=O)(=O)c1ccccc1	6
C/C=C/c1ccc([C@H]2[C@@H](CNC(C)C)N(Cc3cccnc3)[C@H]2CO)cc1	-1[25 µM]
O=C(Cc1ccccc1)N1C[C@H]2[C@@H](c3ccccc31)[C@@H](CO)N2C(=O)C1CC1	0
CCCNC[C@H]1[C@@H](c2ccc(-c3cccc(C#N)c3)cc2)[C@@H](CO)N1C(C)=O	6[25 µM]
O=C(Nc1cccc(-c2cn3ccccc3n2)c1)c1cnccn1	-25
O=C1C=C(c2c(O)ccc3ccccc23)c2ccccc2C1=O	73*
COc1ccccc1Nc1nc(NCc2ccco2)c2ccccc2n1	-21
O=S1(=O)N=C(SCCO)c2ccccc21	-11
O=C(NCC[C@H]1CC[C@H](NS(=O)(=O)c2ccc(F)cc2)[C@@H](CO)O1)Nc1ccc(Cl)cc1	-10
CCOC(=O)NCC(Cc1ccc(OCCc2nc(-c3ccccc3)oc2C)cc1)N/C(C)=C/C(=O)c1ccc(C(F)(F)F)cc1 (stereo unspecified)	25[25 µM]
COc1ccc(-c2ccc([C@@H]3[C@@H](CO)N(C(=O)c4cccc(F)c4)[C@H]3C#N)cc2)cc1	-18[25 µM]
Cc1cc(C(=O)Nc2cc(S(C)(=O)=O)ccc2Cl)no1	0
COc1cccc(NC(=O)N2CC[C@@H]3[C@@H](CO)N(C)c4ccc(-c5ccccc5)cc4[C@@H]32)c1	0
CNC[C@@H]1Oc2ccc(NC(C)=O)cc2CC(=O)N(C)C[C@H]1C	-2
CCCC#Cc1ccc([C@H]2[C@H](CO)N3CCCCN(S(=O)(=O)Cc4ccccc4)C[C@@H]23)cc1	-9[25 µM]
SMILES	CD40 NFkB inh
C[C@H]1CN(C)C(=O)Cc2cc(NS(C)(=O)=O)ccc2O[C@@H]1CN(C)C	7
COc1ccc(/C=N/NC(=O)CCn2cnc3ccccc32)cc1	-7
O=C(Nc1ccccn1)c1ccc2c(c1)OCCO2	-2
O=C(Nc1ccc(C(F)(F)F)cc1)N1C[C@@H]2N[C@H](C1)C2c1ccc(-c2cccc(F)c2)cc1 (stereo partly specified)	70*
CNC(=S)NN=C(C)CCCC(C)=NNC(=S)NC	71*
O=C([C@H]1N[C@H]2c3ccc(-c4ccc(F)cc4)c(=O)n3C[C@H]2[C@@H]1CO)N1CCc2ccccc2C1	-11[25 µM]
C/C=C/c1ccc([C@H]2[C@@H](CN(C)C(C)=O)N(C(=O)NCCC)[C@H]2CO)cc1	3
O=C(Nc1ncccc1O)c1cc2ccccc2o1	-9
CC=Cc1ccc2n(c1=O)C[C@@H]1[C@@H](CO)[C@H](C(=O)N3CCOCC3)N(Cc3ccccc3)[C@H]21 (mixture of isomers)	1[25 µM]
O=C(C1CCCC1)N1CC(=O)N2[C@H](CO)[C@@H](c3ccc(C#Cc4cccc(F)c4)cc3)[C@H]2C1	7
Cn1ncc(Br)c1C(=O)O	1
O=C(C1CC1)N1C[C@@H]2N[C@H](C1)C2c1ccc(-c2cccc(F)c2)cc1 (stereo partly specified)	60*!
CCN(Cc1ccccc1)S(=O)(=O)c1ccc(C(=O)N(CCCN(C)C)c2nc3cc(OC)ccc3s2)cc1	52*
CC(C)[C@H]1COCn2nncc2CC[C@H](Cc2ccc(Cl)cc2)C(=O)N1	24[25 µM]
OC(CCN1CCC2CCC(C2)C1)c1ccc(Br)cc1 (stereo unspecified)	9
Cn1nnnc1SCC(=O)N1N=C(c2cccs2)CC1c1cccs1 (stereo unspecified)	-29
C[C@@H]1CN([C@H](C)CO)C(=O)c2c(c3ccccc3n2C)-c2ccccc2CO[C@@H]1CN(C)C(=O)Nc1cccc(C(F)(F)F)c1	20[25 µM]
O=C(Nc1ccc(F)cc1)N1CCCCN2[C@H](CO)[C@@H](c3ccc(C#Cc4ccccc4)cc3)[C@H]2C1	4
Cc1ccc(/C=C/c2nc3ccccc3s2)s1	75*
Cc1ccc(NC(=O)c2ccc3c(c2)OCCO3)nc1	64*
CC(C)[C@H]1C(=O)N[C@@H](c2ccc3c(c2)OCO3)CC=CC[C@H](C)Oc2ccccc2C(=O)N1C (mixture of isomers)	1
CO[C@H](CN(C)S(=O)(=O)c1cccc(Cl)c1)[C@H](C)CN(C(=O)Nc1ccccc1F)[C@H](C)CO	-2[25 µM]
N#C[C@@H]1[C@@H](c2ccccc2-c2ccccc2)[C@@H](CO)N1C(=O)NC1CCCC1	53*[25 µM]
COc1ccccc1NC(=O)c1ccccc1NC(=O)c1ccccn1	1
COc1ccc(-c2cnc3c(c2)C(=O)N([C@H](C)CO)C[C@@H](C)[C@@H](CN(C)C(=O)Nc2c(C)noc2C)O3)cc1	65*[25 µM]
CCc1ccc(C(=O)COC(=O)CNC(=O)C2CCCCC2)cc1	66*
CCCCC(=O)Nc1ncc([N+](=O)[O-])s1	-24
CCNC(=O)[C@H]1[C@H](CO)[C@H]2Cn3c(ccc(-c4ccc(F)cc4)c3=O)[C@H]2N1C	-8
CN(C)CC(=O)N[C@@H]1CC[C@@H](CCn2cc(C3CCCC3)nn2)O[C@@H]1CO	1

High-throughput results (PubChem)
